From PubChem BioAssay
Hits are enriched below; roughly 2.4% of the tested compounds scored in any of these assays.
Nrf2 block: inhibitors of Nrf2 signaling; A549 ARE-Fluc reporter, luciferase luminescence, 18-24 h; Potency, µM (titrated, usually from 46 µM), usual class: inhibitors; hit rate 2.1% among 360,000; AID 504444; further: nearly all actives have a fitted effect of over 60% in size
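Quantitative HTS in A549 cells stably bearing an antioxidant response element-firefly luciferase construct. Inhibition of Nrf2-driven transcription was scored by luminescence after 18-24 h of compound exposure at 37 °C.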
PINK1 modulator: PINK1 expression modulation | PINK1 immunofluorescence, high-content cytometry, 24 h | Potency, µM (highest dose often 76.6 µM), usual class: activators | hit rate 0.2% among 410,000; active means well fitted activation curve with a large enough effect; inconclusive means small, poorly fitted or top-dose-only effect; cell line not stated here; further: nearly all actives have a fitted effect of over 65% in size
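Decision-based qHTS: stable cells, 24 h exposure to five compound concentrations, CCCP as control. Fixed cells stained for PINK1 plus nuclear, mitochondrial and cell markers, cytometer read.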
Epigenetic reg: epigenetic control regulation, reporter derepression; murine LDR cells, GFP reporter derepression, 30 h; Potency, µM (series often up to 53.9 µM), most hits filed as activators; hit rate 0.2% among 280,000; AID 1865; further: nearly all actives have a fitted effect of over 60% in size
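Derepression of a silenced CMV-GFP reporter in murine LDR cells is scored by enumerating GFP-positive cells with a laser-scanning microplate cytometer after 30 hours of treatment at 37 C.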
A549 tox: counter-screen for Nrf2 inhibitors: cytotoxicity in A549 cells | AID 504648 | Potency, µM (series often up to 46 µM), most hits filed as inhibitors | hit rate 0.16% among 390,000 | A549 ARE-Fluc cells, CellTiter-Fluor viability, 18-24 h
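A549 ARE-Fluc cells in 5% FBS OPTI-MEM, 5000 cells/well, rested 2 h then exposed to compounds in concentration-response for 18-24 h at 37 °C. Viability by CellTiter-Fluor fluorescence (Ex 405/Em 525) after 30 min; luciferase luminescence (BugLite, 15 min, RT) read afterwards.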
Nrf2 ARE act: activators of Nrf2 (ARE) signaling; AREc32 ARE-luciferase reporter (MCF7-derived line), luminescence, 24 h; hit rate 0.31% among 410,000; Potency, µM (series often up to 46.1 µM), most hits filed as activators; further: nearly all actives have a fitted effect of over 65% in size
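ARE activation measured as luciferase luminescence (Steady-Glo, 30 min RT) in AREc32_Fluc cells after 24 hr compound exposure at 37 deg C, 5% CO2; cells seeded overnight at 1000/well in OPTI-MEM, 5% FBS.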
Hits are given with their value; – = inactive; ? = inconclusive; · = not tested or not shown; [ ] = remark or other dose. Unless noted, the call rests on the fitted dose curve; in most records, active means well fitted curve in the direction sought with a large enough effect; inconclusive means small, poorly fitted or top-dose-only effect, or another doubt; inactive means no such curve, though single readings can be large; an effect the other way counts as inactive or inconclusive.

SMILES | Nrf2 block | PINK1 modulator | Epigenetic reg | A549 tox | Nrf2 ARE act
O=C1CC(N2CCN(C/C=C/c3ccccc3)CC2)C(=O)N1CCc1ccccc1 (stereo unspecified) | 9.2µM | – | – | – | –
Cc1c(C)c(C)c(/C=C/c2ccnc3ccccc23)c(C)c1C | · | – | · | · | ·
COc1cc(OC)c2nc(-c3cc4c(c(OC)c3)OCCN(C(=O)C(C)c3n[nH]c(=O)c5ccccc35)C4)cc(C)c2c1 (stereo unspecified) | · | – | · | · | ·
CC(C)N(CC(=O)Nc1ccc(Cl)cc1C(F)(F)F)C(=O)CCl | 13µM | – | – | ? | ?
CC(=O)Oc1ccc(-c2nc(-c3ccccc3)no2)cc1 | · | – | · | · | ·
C=C1C(=O)O[C@@H]2[C@@H]1CC/C(C)=C\CC[C@@]1(C)O[C@H]21 | · | · | – | · | ·
C[N+]1(CC(=O)c2ccc3c(c2)CCCC3)CCOCC1 | · | – | · | · | ·
COCCN(C(=O)c1ccco1)c1nc(-c2ccccc2)cs1 | ? | – | · | – | 10µM
COC(=O)c1cc(C)nc2c1C(=O)C(=O)C=C2N1CCOCC1 | 16µM | – | · | ? | –
COc1cc(C(=O)NC2CCCc3c2cnn3-c2ccccc2F)cc(OC)c1OC (stereo unspecified) | 6.5µM | – | · | – | –
CCc1cccc(C)c1NC(=O)CSc1nc2ccc(N3C(=O)c4ccccc4C3=O)cc2s1 | ? | – | – | – | –
CCc1ccc(N2CC(c3nc4ccccc4n3Cc3ccccc3C)CC2=O)cc1 (stereo unspecified) | 14.6µM | – | – | – | –
c1ccc(CN2CCC(Nc3nc(-c4ccccc4)nc4ccccc34)CC2)cc1 | ? | – | – | ? | –
Cc1onc(-c2ccccc2)c1C(=O)NCCN1Cc2ccccc2OC(c2ccsc2)C1 (stereo unspecified) | · | – | · | · | ·
Cc1ccc(NS(=O)(=O)c2cc3c(cc2Cl)NC(=O)C3)cc1C | – | · | · | – | ·
Clc1ccc(-n2ncc3c(N4CCCCCC4)ncnc32)cc1 | ? | – | – | – | –
COC(=O)c1c(NC(=O)C2COc3ccccc3O2)sc2c1CCN(C(C)=O)C2 (stereo unspecified) | 21µM | – | – | ? | –[9.22 µM]
CN(c1ccccc1)S(=O)(=O)c1cccc(NC(=O)CSc2nncs2)c1 | 21µM | – | – | – | –
CC(=O)c1ccc(N2CCC(c3cc(-c4ccc(Cl)cc4Cl)n[nH]3)CC2)c([N+](=O)[O-])c1 | 16µM | – | – | ? | –
Cc1c(C(=O)N2CCCC2)sc2ncnc(NCCN(C)C)c12 | · | – | · | · | ·
C#CCOc1ccc(C(=O)N(C)c2ccccc2I)cc1 | – | · | · | – | ·
COc1cc(=O)n2c(c1C(=O)NCc1ccc3c(c1)OCO3)CCN(C(=O)c1ccccc1F)CC2 | · | – | · | · | ·
O=C(/C=C/c1ccccc1)N1CCN(Cc2cc(=O)n3nc(-c4ccccc4)sc3n2)CC1 | · | – | – | – | –
CSc1nnc(N2C(=O)C(O)=C(C(=O)c3ccco3)C2c2ccccc2F)s1 (stereo unspecified) | – | – | · | – | 14µM
O=C(NCc1ccc(F)cc1)c1ccc2c(=O)n3c(nc2c1)CCCCC3 | – | – | · | – | –
SMILES | Nrf2 block | PINK1 modulator | Epigenetic reg | A549 tox | Nrf2 ARE act
COc1ccc2occ(C(=O)c3cccs3)c2c1 | ? | – | – | – | 10µM
CC(=O)c1cc(NC(=O)c2ccccc2)c(=O)oc1C | – | – | – | – | 13µM
COc1ccc(CCNC(=O)CCc2c(C)nc3cc(-c4ccccc4OC)nn3c2C)c(OC)c1 | 23.1µM | – | – | – | –
COc1ccc(O)c(C2Nc3ccccc3C(=O)N2Cc2ccccc2)c1 (stereo unspecified) | – | · | · | – | ·
OCCN1CCN(Cc2ccc3c(c2)CN(Cc2cccn2-c2ccccn2)CCO3)CC1 | · | – | · | · | ·
COc1cc2c(cc1OC)CN(C(=O)c1cc(COc3ccccc3SC)on1)CC2 | · | – | · | · | –
CN(c1ccccc1)S(=O)(=O)c1cccc(NC(=O)Cn2cnc3c2c(=O)n(C)c(=O)n3C)c1 | 10µM | – | – | – | –
COc1ccc(NC(=O)COc2ccccc2F)cc1S(=O)(=O)N1CCCCC1 | ? | – | · | – | –
Cc1oc(-c2cc(F)ccc2F)nc1CN1CCN(c2ncnc3ccccc23)CC1 | 26µM | – | – | – | –
CCCN1C(=O)/C(=C/c2ccc(N3CCCC3)c(C)c2)NC1=S | 21µM | – | 1µM | – | –
CCCCN(CC)CCCNC(=O)CCN1N=C(c2ccc(OC)cc2)CCC1=O | · | – | – | – | –
Cc1ccccc1C(=O)Nc1ccccc1OCc1cc(=O)n2ccccc2n1 | · | – | – | – | –
CCOC(=O)/C(=C/C=C1\Sc2cc(OCC)c(OCC)cc2N1CC)C(C)=O | ? | ? | 22µM | – | –
CC(C(=O)Nc1ccccc1)c1ccc(-c2ccccc2)c(F)c1 (stereo unspecified) | 10.3µM | – | – | – | –
Cc1ccc(NC(=O)c2ccc(NCCc3ccccc3)c([N+](=O)[O-])c2)cc1F | ? | ? | 12.6µM | – | –
Cn1cc(S(=O)(=O)c2ccc(Cl)cc2)c(=O)c2cc(F)c(N3CCCCCC3)cc21 | 16µM | – | – | – | –
CCn1nc([N+](=O)[O-])c(C(C#N)c2nc3cc(C(F)(F)F)ccc3s2)c(Cl)c1=O (stereo unspecified) | 8.2µM | ? | – | ? | –
CCOC(=O)C1CCN(S(=O)(=O)c2ccc(N3CCCCS3(=O)=O)cc2)CC1 | · | – | – | – | –
CCN(CC)c1ccc(C(=C2C=CC(=[N+](CC)CC)C=C2)c2ccc(N(CC)CC)cc2)cc1 | 5.8µM | – | · | 7.3µM | –
O=C(COc1ccc2c3c(c(=O)oc2c1)CCC3)N1CCN(c2ccc(F)cc2)CC1 | 23µM | – | · | – | –
CCOc1ccc(-c2c(C(=O)N/N=C/c3cccs3)nnn2-c2nonc2N)cc1 | 12µM | – | · | – | –
Nc1nc2sc3c(c2cc1C(=O)N1CCOCC1)CCCC3 | – | – | – | – | –
Cc1cc(CNC(=O)c2cnn(-c3ncc4c(n3)-c3ccccc3CC4)c2C2CC2)on1 | · | – | · | · | ·
CCn1nnc2c(N3CCCC3)ncnc21 | – | – | · | – | ·
O=C(C[n+]1ccccc1Br)c1ccc2c(c1)CCCC2 | · | – | · | · | ·
O=C(CNc1cccc(S(=O)(=O)N2CCCC2)c1)Nc1ccc(F)c(F)c1 | 25.9µM | – | · | – | –
CCOc1ccc(NC(=O)CN2C(=O)CC(C)Sc3ccccc32)cc1 (stereo unspecified) | ? | – | – | – | –
O=C(NCc1ccco1)c1ccc2c(c1)OCCO2 | – | – | · | – | –
Cc1ccnc(NC(=S)N2CCN(c3cccc(C(F)(F)F)c3)CC2)c1 | 23.1µM | – | · | ? | –
COc1ccc2[nH]cc(C(=O)CN3CCN(C/C=C/c4ccccc4)CC3)c2c1 | · | · | 10µM | · | ·
